# Measured values published in PubChem BioAssay (NCATS).
# Inconclusive results are not listed. Values without a mark were called inactive. Activity calls are given as the source filed them. The call rests on the fitted dose curve; in most records, active means well fitted curve in the direction sought with a large enough effect; inconclusive means small, poorly fitted or top-dose-only effect, or another doubt; inactive means no such curve, though single readings can be large; an effect the other way counts as inactive or inconclusive.
# Columns and labels:
# [1] = BET inhibitor-based combinations targeting novel dependencies in MECOM-rearranged (r) AML: SET-2 cell line (AID 2202231); details: SET-2 AML cells viability, CellTiter-Glo luminescence, 48 h; viability: stronger effect = lower value, concentration not given here; further: nearly all actives have a fitted effect of over 35% in size;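 on viability: plate controls were DMSO treated cells for no effect and wells without cells for full effect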
# Outline: (§1)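 Luminescent ATP readout (CellTiter-Glo) after 48 hr drug exposure gives viability. Curves span 11 concentrations and are normalized to DMSO and empty wells. Activity is reported as area under the curve and its Z-transform within each cell line.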
# [2] = BET inhibitor-based combinations targeting novel dependencies in MECOM-rearranged (r) AML: OCI-AML3 cell line (AID 2202232); details: CellTiter-Glo luminescence, 48 h; Potency: OCI-AML3 viability; series mostly up to 46 µM; further: nearly all actives have a fitted effect of over 35% in size
# Outline: as §1
# [3] = BET inhibitor-based combinations targeting novel dependencies in MECOM-rearranged (r) AML: MV-4-11 cell line (AID 2202233); details: MV-4-11 AML viability, CellTiter-Glo luminescence, 48 h; series mostly up to 46 µM; further: nearly all actives have a fitted effect of over 45% in size
# Outline: (§2)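 Luminescent ATP readout (CellTiter-Glo, 15 min at room temperature) after 48 hr drug exposure gave viability. Dose-response curves, normalized to DMSO and empty-well controls, were summarized as area under the curve and its mean-centred Z-score.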
# [4] = BET inhibitor-based combinations targeting novel dependencies in MECOM-rearranged (r) AML: HNT-34 cell line (AID 2202234); details: HNT-34 AML viability, CellTiter-Glo luminescence, 48 h; series mostly up to 46 µM; further: nearly all actives have a fitted effect of over 35% in size
# Outline: as §2
# [5] = BET inhibitor-based combinations targeting novel dependencies in MECOM-rearranged (r) AML: UCSD-AML1 cell line (AID 2202235); details: UCSD-AML1 AML cells viability, CellTiter-Glo, 48 h; series mostly up to 46 µM; further: nearly all actives have a fitted effect of over 40% in size
# Outline: as §2
# [6] = BET inhibitor-based combinations targeting novel dependencies in MECOM-rearranged (r) AML: AML-194 cell line (AID 2202237; further: nearly all actives have a fitted effect of over 40% in size); details: AML-194 (MECOM-r AML) viability, CellTiter-Glo, 48 h; series mostly up to 46 µM
# Outline: as §1
# [7] = BET inhibitor-based combinations targeting novel dependencies in MECOM-rearranged (r) AML: AML-191 cell line (AID 2202236; further: nearly all actives have a fitted effect of over 35% in size); details: AML-191 viability, CellTiter-Glo luminescence, 48 h; series mostly up to 46 µM
# Outline: as §1
# Potency means the concentration at half of the fitted maximal effect.
SMILES,Potency [1],Potency [2],Potency [3],Potency [4],Potency [5],Potency [6],Potency [7],viability [1] [%]
O=C(NOCCO)c1ccc2cncn2c1Nc1ccc(I)cc1F,18.6 µM (active),0.0934 µM (active),0.742 µM (active),0.525 µM (active),1.32 µM (active),1.66 µM (active),,
O=C(NO)c1cnc(NC2(c3ccccc3)CC2)nc1,6.61 µM (active),5.9 µM (active),3.32 µM (active),6.61 µM (active),8.33 µM (active),8.33 µM (active),7.42 µM (active),
C[C@H](NC(=O)CCC(F)(F)F)C(=O)N[C@@H]1C(=O)N(CCO)c2ncccc2-c2ccccc21,,inactive,inactive,inactive,inactive,inactive,,95.9
O=c1[nH]c(=O)n([C@H]2C[C@H](O)[C@@H](CO)O2)cc1F,0.296 µM (active),0.417 µM (active),0.0742 µM (active),5.9 µM (active),,,0.263 µM (active),
Nc1cc(C(F)(F)F)c(-c2nc(N3CCOCC3)nc(N3CCOCC3)n2)cn1,9.34 µM (active),3.72 µM (active),3.72 µM (active),2.63 µM (active),0.934 µM (active),2.35 µM (active),2.63 µM (active),
COc1cc(Nc2cnc(C#N)c(O[C@H](C)CN(C)C)n2)ncc1-c1cnn(C)c1,3.72 µM (active),1.32 µM (active),0.742 µM (active),2.95 µM (active),1.86 µM (active),1.48 µM (active),,
CCC1=C[C@@H]2CN(C1)Cc1c([nH]c3ccccc13)[C@@](C(=O)OC)(c1cc3c(cc1OC)N(C)[C@H]1[C@@](O)(C(=O)OC)[C@H](OC(C)=O)[C@]4(CC)C=CCN5CC[C@]31[C@@H]54)C2,7.23 µM (active),0.257 µM (active),0.323 µM (active),0.229 µM (active),0.407 µM (active),0.645 µM (active),,
O=C(/C=C/c1ccc2ccc(C(F)(F)F)cc2n1)c1ccncc1,2.63 µM (active),1.86 µM (active),1.05 µM (active),1.32 µM (active),1.66 µM (active),2.35 µM (active),,
N=C(N)c1ccc(OCCCCCOc2ccc(C(=N)N)cc2)cc1,20.9 µM (active),8.33 µM (active),13.2 µM (active),26.3 µM (active),23.5 µM (active),20.9 µM (active),,
N=C(N)c1ccc2nc(-c3cc(CC(=O)N[C@@H](CC(=O)O)C(=O)O)cc(-c4cc(S(N)(=O)=O)ccc4O)c3O)[nH]c2c1,,inactive,inactive,inactive,inactive,inactive,inactive,117
Nc1nc(=S)c2[nH]cnc2[nH]1,0.742 µM (active),0.417 µM (active),0.296 µM (active),3.32 µM (active),2.95 µM (active),3.72 µM (active),0.833 µM (active),
C/C=C/C/C=C/CCC(=O)[C@H]1O[C@H]1C(N)=O,20.9 µM (active),11.8 µM (active),20.9 µM (active),14.8 µM (active),20.9 µM (active),26.3 µM (active),,
COC1CCC(N2C(=O)CNc3ncc(-c4ccc(C(C)(C)O)nc4)nc32)CC1 (stereo unspecified),7.42 µM (active),5.25 µM (active),3.72 µM (active),2.35 µM (active),0.525 µM (active),1.66 µM (active),5.9 µM (active),
CC(/C=C1\SC(=S)N(CC(=O)O)C1=O)=C\c1ccccc1,,inactive,inactive,inactive,inactive,inactive,inactive,113
COc1ccnc2[nH]cc(C(=O)C(=O)N3CCN(C(=O)c4ccccc4)C[C@H]3C)c12,,inactive,inactive,inactive,inactive,inactive,inactive,113
COc1cc(OC)cc(N(CCNC(C)C)c2ccc3ncc(-c4cnn(C)c4)nc3c2)c1,18.6 µM (active),18.6 µM (active),16.6 µM (active),2.35 µM (active),10.5 µM (active),18.6 µM (active),18.6 µM (active),
Cc1cnc(NC(=O)c2cc(Oc3cnc(C(=O)N(C)C)nc3)c3cc(C)oc3c2)cn1,,inactive,inactive,inactive,inactive,inactive,inactive,126
C=CC[N+]1([C@H]2C[C@H]3[C@@H]4CC[C@H]5C[C@H](O)[C@@H](N6CCOCC6)C[C@]5(C)[C@H]4CC[C@]3(C)[C@H]2OC(C)=O)CCCC1,,inactive,inactive,inactive,inactive,inactive,,115
